Screens (PubChem)
GLP1R cytotox – cytotoxic in the GLP-1 receptor inverse agonist counter-screen. HEK293 cAMP-luciferase reporter cells, luminescence, 24 h. Potency, µM (titrated, usually from 38.3 µM), without a hit: at the top dose activity change, negative = inhibition, actives largely listed as inhibitors. 0.13% of 410,000 active. AID 624418;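 note: loss of luciferase light is scored as toxicity; potency is the fitted concentration of half-maximal effect; % is set by controls: 0 for no effect and ±100 for the full control effect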
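Step one: seed cells (200 cells/uL, DMEM with 10% Nu serum, 1% pen-strep). Step two: 12-hour incubation at 37 deg C. Step three: pin 23 nL compound, incubate 24 hr. Step four: add luciferase reagent, read luminescence 12 min later.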
GLP-1R agonist – activates the human GLP-1 receptor; HEK293 GLP-1R CRE-luciferase, luminescence, 4-6 h; cells express a hypersensitive GLP-1R form; Potency, µM (highest dose often 45.6 µM), for inactives: top-dose activation, actives largely listed as activators; 0.007% of 380,000 active; AID 624172; note: potency is the fitted concentration of half-maximal effect; % of control where 0% means no effect
TRPML1 agonist – activates the human TRPML1 channel. Q9GZU1. TRPML1-expressing cells, Ca2+ dye fluorescence, FDSS. activation, % (test concentration not listed). 0.12% of 410,000 active. AID 624414; in the data active = activation above about 50%; inconclusive = mostly about 30% to 49%; note: 0% is about no effect
Target sequence (Q9GZU1 whole entry, looked up): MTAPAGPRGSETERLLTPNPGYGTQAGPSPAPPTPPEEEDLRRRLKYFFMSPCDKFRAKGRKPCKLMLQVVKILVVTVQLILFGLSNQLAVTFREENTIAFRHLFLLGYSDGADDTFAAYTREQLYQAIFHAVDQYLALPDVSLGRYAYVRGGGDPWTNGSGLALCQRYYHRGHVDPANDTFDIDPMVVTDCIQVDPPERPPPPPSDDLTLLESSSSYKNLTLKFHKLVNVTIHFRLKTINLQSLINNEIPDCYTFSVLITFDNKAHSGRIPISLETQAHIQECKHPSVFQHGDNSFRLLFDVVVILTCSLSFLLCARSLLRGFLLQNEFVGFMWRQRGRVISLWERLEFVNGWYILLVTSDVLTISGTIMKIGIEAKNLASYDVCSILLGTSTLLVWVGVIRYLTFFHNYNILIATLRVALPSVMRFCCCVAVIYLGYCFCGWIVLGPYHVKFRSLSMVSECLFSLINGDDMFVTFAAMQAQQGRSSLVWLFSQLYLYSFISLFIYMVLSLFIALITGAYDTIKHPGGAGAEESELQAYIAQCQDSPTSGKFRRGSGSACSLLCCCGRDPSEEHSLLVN
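Cells: TRPML1-DL, 1X Tet inducer, ~16 h at 37 degrees C/5% CO2. Dye: ABD Ca8 no-wash + quencher, 45-90 min RT. Read: 10 s baseline, compound add, 110 s agonist phase; 54-4 EC80 (4uM final), 110 s antagonist phase.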
TRPML1 inh – inhibitors of human TRPML1 channel; 0.02% of 390,000 active; Q9GZU1; activity change, negative = inhibition, % (no concentration beside the values); TRPML1-inducible cells, Ca2+ dye fluorescence, FDSS; active compounds read low; inhibition of EC80 agonist-evoked calcium signal; in the data active = activity change below about -50%; inconclusive = between about -30% and that limit;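 note: stimulus is agonist 54-4 at its EC80 concentration; % is set by controls: 0 for no effect and ±100 for the full control effect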
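Calcium fluorescence in TRPML1-DL cells induced overnight with Tet: a 110 s read after compound pin addition, then a 110 s antagonist read after challenge with 54-4 at 4 uM final (EC80).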
GLP-1R inv ag – acts as inverse agonist at human GLP-1 receptor | P43220 | HEK293 GLP-1R CRE-luciferase, luminescence, 24 h; GLP-1R form is constitutively active | Potency, µM (series often up to 38.3 µM), inactives show at the top dose activity change, negative = inhibition, most hits filed as inhibitors | 1.6% of 410,000 active | AID 624417; note: potency is the fitted concentration of half-maximal effect; % is set by controls: 0 for no effect and ±100 for the full control effect; nearly all actives have a fitted effect of over 55% in size
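qHTS in 1536-well format: reporter HEK293 cells expressing constitutive GLP-1R activity in DMEM + 10% Nu serum, 24 hr with compounds at 37 deg C, luminescence read after 12 min with detection reagent.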
* = called active by the depositor; i = inactive; ? = inconclusive; · = not tested or not shown. Only some compounds are listed: those with a hit (about 1.8% of all), similar ones and a draw of the others. Unless noted, calls come from the whole dose curve; as a rule, active = well fitted curve in the direction sought with a large enough effect; inconclusive = small, poorly fitted or top-dose-only effect, or another doubt; inactive = no such curve, though single readings can be large; an effect the other way counts as inactive or inconclusive.

SMILES	GLP1R cytotox	GLP-1R agonist	TRPML1 agonist	TRPML1 inh	GLP-1R inv ag
O=C(Cc1coc2cc3c(cc12)CCC3)NCC1(N2CCCCC2)CCCCC1	?	9%	1	0	10µM*
COc1ccccc1C1CC(c2ccccc2)=NN1C(=O)c1ccccc1 (configuration not stated)	?	-4%	4	25	8.9µM*
O=C(Nc1nc(-c2cccc([N+](=O)[O-])c2)cs1)C(c1ccccc1)c1ccccc1	50%	-20%	2	-1	1.6µM*
Cc1nn(CCCC(=O)NCc2cccc(Cl)c2)c(=O)c2c1sc1ccccc12	1%	·	1	-15	10%
CC1(C)SC(=S)N(/N=C/c2ccc(O)cc2)C1N(O)C(=O)Nc1ccc([N+](=O)[O-])cc1 (configuration not stated)	-28%	-22%	-1	-11	2.8µM*
O=C(Cc1ccccc1)Nc1cccc(NC(=O)c2cccs2)c1	15%	12%	2	3	13µM*
CN(C)c1cccc(F)c1C(=O)NC(=O)Nc1ccc(Cl)cc1	?	-1%	2	-6	8.9µM*
CN(Cc1ccccc1)c1ccc(/C=C/c2sc3ccccc3[n+]2C)cc1	·	·	4	·	·
Cc1c(Br)c([N+](=O)[O-])nn1CC(=O)N1CCc2ccccc2C1	-5%	2%	-1	?	-12%
COc1cc2nc(N3CCCN(C)CC3)nc(Nc3ccncc3)c2cc1OC	·	·	0	·	·
Cc1ccc(CSc2nc3ccccc3c(=O)n2Cc2ccco2)cc1	17%	1%	1	3	?
Cc1ccc(C(=O)N(c2ccccc2)C2CC(C)N(C(=O)c3ccco3)c3ccccc32)cc1 (configuration not stated)	-9%	-1%	-1	-3	10µM*
O=C(CCl)N1N=C(c2ccco2)CC1c1ccco1 (configuration not stated)	?	1%	1	3	2.2µM*
N/C(Cc1ccc(Cl)cc1)=N\OC(=O)c1ccc2ccccc2c1	?	?	1	4	7.9µM*
Cc1ccc(C(=O)O/N=C(\N)c2ccccn2)cc1	?	-6%	2	-6	2.5µM*
CC(C)c1onc(C(=O)N2CCN(C(c3ccccc3)c3ccccc3)CC2)c1[N+](=O)[O-]	27%	-3%	0	-11	2.5µM*
Cc1ccc(S(=O)(=O)NC(CC(C)C)C(=O)NCC(c2ccco2)N2CCCCC2)cc1 (configuration not stated)	-1%	-3%	0	-19	4.5µM*
Cc1cc(N2CCCCC2)nc2ccc(NC(=O)c3ccc(Br)o3)cc12	?	-7%	0	-13	2.8µM*
Cc1nc2c(c(C)c1CCC(=O)Nc1ccc(F)cc1)c(=O)n(C)c(=O)n2C	2%	1%	-1	-7	3%
CCCCCCCCCCCCOC(=O)N1CCN(/[N+]([O-])=N/Oc2ccc([N+](=O)[O-])cc2[N+](C)=O)CC1	·	·	1	-8	·
COc1ccc(C2Nc3ccccc3-n3c(-c4ccccc4)c4c(=O)n(C)c(=O)n(C)c4c32)cc1 (configuration not stated)	-6%	·	2	7	5%
O=C1CS(=O)(=O)N(Cc2cccc(F)c2)c2ccc(Br)cc21	-6%	-3%	0	11	10µM*
Cc1ccc(OCCn2c(CCNC(=O)C(C)C)nc3ccccc32)cc1	-11%	-3%	-1	3	7.9µM*
CCOc1ccc2[nH]c(=O)c(CN(Cc3cccs3)Cc3nnnn3C(C)(C)CC)cc2c1	11µM*	1%	3	16	?
Oc1ccc(-c2nc3ccccn3c2Nc2ccc3c(c2)OCCO3)cc1	-4%	·	0	-9	-9%
SMILES	GLP1R cytotox	GLP-1R agonist	TRPML1 agonist	TRPML1 inh	GLP-1R inv ag
CC(C)(C)OC(=O)N(Cc1ccccc1)Cc1cccc(OCc2cccc(NC(=O)C3CC3)c2)c1	12%	0%	2	28	10µM*
COc1ncccc1C(=O)NC1CCCc2c1cnn2-c1cc(C)cc(C)c1 (configuration not stated)	1%	?	0	-10	4%
CCNC(=S)N(CCc1c(C)[nH]c2ccc(Cl)cc12)Cc1ccco1	?	2%	1	-4	?
C=C[C@]1(C)C[C@H]1[C@H](NP(=O)(c1ccccc1)c1ccccc1)c1ccccc1	1%	-2%	3	-6	-5%
O=C(N/N=C(\CC(=O)c1cccs1)C(F)(F)F)c1cccnc1	3%	4%	0	-8	2.2µM*
CC(C)NC(=O)N1CCN(S(=O)(=O)c2ccc3c(ccn3C)c2)CC1	-3%	4%	2	20	-13%
O=C(NCCc1cccs1)c1ccc(Cl)cc1	-8%	-1%	-1	18	10µM*
CCN(CC)S(=O)(=O)c1ccc2c(c1)c(=O)c(C(=O)N1CCN(c3ccccc3OC)CC1)cn2C	3%	1%	-1	0	-17%
CCOC(=O)c1sc(NC(=O)c2cc(-c3ccc(F)cc3)on2)c(C(=O)OCC)c1C	0%	·	0	-3	15%
Cc1cc(Nc2ccccc2C(=O)O)n(-c2cccc(Cl)c2)n1	2%	-8%	2	?	-35%
CC(=O)c1ccc(-c2ccc(-c3cc(=O)oc4c(C(C)C)ccc(C)c34)cc2)cc1	4%	0%	64*	-1	?
CCN1CCN(c2ncnc3c2c(-c2ccccc2)cn3-c2ccc(F)cc2)CC1	3%	4%	0	-9	-6%
C=C(C)COc1ccc(-c2n[nH]c(C)c2Oc2ccccc2OC)c(O)c1	-8%	-17%	1	-4	7.9µM*
COc1ccc(N2CCN(c3ncnc4scc(-c5ccccc5)c34)CC2)cc1	-7%	12%	2	-21	6.3µM*
Cc1ccc(C(=O)NCCc2cccs2)cc1	3%	-3%	3	-11	5µM*
COc1cccc(CNC(=O)COC(=O)c2ccc(S(C)(=O)=O)c([N+](=O)[O-])c2)c1	·	·	-1	·	·
CCCc1ccc(-c2cc(C(=O)NCCc3ccc(S(N)(=O)=O)cc3)c3ccccc3n2)cc1	-15%	1%	2	-8	-3%
O=C1[C@H]2[C@@H](c3ccc(F)cc3)N3C(=O)N(c4cccc(Cl)c4)C(=O)[C@@]3(Cc3ccc(Cl)cc3)[C@H]2C(=O)N1C1CCCCC1	-7%	-4%	-1	1	?
CCCCCCCOC(=O)C[N+](C)(C)CCOC1CC2CCC1(C)C2(C)C (configuration not stated)	11µM*	7%	27	55	?
CC(=O)N1c2ccc(S(=O)(=O)NCC3CCC(C(=O)Nc4cccc(F)c4)CC3)cc2CC1C (configuration not stated)	-1%	·	0	-5	-20%
CN(CC(=O)Nc1c(Cl)cccc1Cl)C(=O)C1CSC2(C)CCC(=O)N12 (configuration not stated)	-2%	-1%	0	-15	4%
Cc1ccc(/C=N/Nc2ccc(F)cc2F)s1	-14%	1%	1	?	5µM*
